The list is not random: actives were taken first. Their share in the collection is about 5%.
AHR act – activates the human aryl hydrocarbon receptor. P35869. AHR-responsive luciferase reporter cells, luminescence. activation, % at 5 µM. 2.5% of 320,000 active; in the data active = activation above about 47%;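 note: 0% = vehicle wells and 100% = reference agonist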
SENP6 block – SENP6 protease inhibition. Recombinant SENP6 catalytic domain, aminoluciferin luminescence. inhibition, % at 10 µM. 1.8% of 330,000 active. AID 2599;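 active = inhibition above about 50% at the single tested dose, limit read from the data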;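 note: plate controls were DMSO wells with enzyme for no effect and DMSO wells lacking enzyme for full effect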
SENP7 inh – SENP7 protease inhibition; Q9BQF6; recombinant SENP7, Z-RLRGG-aminoluciferin luminescence, 40 min; inhibition, % at 5 µM; 1.5% of 330,000 active;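 active = inhibition above about 50% at the single test dose, limit read from the data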;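 note: plate controls were DMSO with enzyme for no effect and no enzyme buffer wells for full effect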
SENP8 block-1 – inhibitors of human SENP8 protease; Q96LD8; recombinant SENP8, Nedd8 substrate fluorescence; inhibition, % at 20 µM; 0.64% of 360,000 active; in the data active = inhibition mostly above about 40%, no sharp cut-off; inactive = mostly below about 27%
Target sequence (Q96LD8 whole entry, looked up): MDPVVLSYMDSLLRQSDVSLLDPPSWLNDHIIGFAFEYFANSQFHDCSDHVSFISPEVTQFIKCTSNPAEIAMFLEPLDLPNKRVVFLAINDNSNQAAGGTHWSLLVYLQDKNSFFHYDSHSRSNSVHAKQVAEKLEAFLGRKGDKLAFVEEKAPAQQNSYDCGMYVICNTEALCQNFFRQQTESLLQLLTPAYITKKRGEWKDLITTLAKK
EBI2 antag – EBI2 (human) antagonism; EBI2 beta-arrestin recruitment, luminescence, 7a,25-OHC stimulated; inhibition, % at 5 µM; AID 651636; P32249; 0.81% of 360,000 active; in the data active = inhibition above about 38%;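 note: enzyme fragment complementation signal reports receptor beta-arrestin coupling in cells; 0% = agonist plus DMSO wells and 100% = wells without agonist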
Target sequence (P32249 whole entry, looked up, the tested form may be a part): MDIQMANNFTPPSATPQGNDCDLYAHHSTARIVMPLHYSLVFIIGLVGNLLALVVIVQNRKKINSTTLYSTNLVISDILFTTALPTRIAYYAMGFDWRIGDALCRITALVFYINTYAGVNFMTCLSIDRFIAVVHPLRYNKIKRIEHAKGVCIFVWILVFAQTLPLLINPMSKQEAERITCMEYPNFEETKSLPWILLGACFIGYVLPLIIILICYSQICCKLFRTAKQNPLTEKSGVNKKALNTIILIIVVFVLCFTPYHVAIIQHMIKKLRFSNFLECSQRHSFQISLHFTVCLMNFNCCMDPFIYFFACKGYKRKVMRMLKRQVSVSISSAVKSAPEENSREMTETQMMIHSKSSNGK
SENP8 block-2 – SENP8 protease inhibition; Q96LD8; purified SENP8, Z-RLRGG-aminoluciferin cleavage, luminescence; inhibition, % at 10 µM; 1.2% of 330,000 active; AID 2540; in the data active = inhibition above about 50%
SENP8 inh conf – confirmation of human SENP8 protease inhibitors. shares compounds with SENP8 block-1. purified SENP8, Nedd8-AMC/pro-Nedd8 cleavage fluorescence, 30 min. inhibition, % at 25 µM. 15% of 1,400 active; in the data active = inhibition mostly above about 39%, no sharp cut-off; inactive = mostly below about 34%
Active calls of the source: *; nt = no result given.

SMILES	AHR act	SENP6 block	SENP7 inh	SENP8 block-1	EBI2 antag	SENP8 block-2	SENP8 inh conf
COc1c(/C=N/Nc2ccc([N+](=O)[O-])cc2[N+](=O)[O-])c(C)nn1-c1ccccc1	0	1	7	62*	9	1	24
O=C(CCCn1c(=O)oc2ccccc21)N1CCc2ccccc2C1	33	-3	0	48*	0	-7	78*
CCN1CCN(C(=O)C(C)Nc2cc(Cl)c(OC)cc2OC)CC1 (stereo unspecified)	5	40	9	44*	-3	3	13
O=C(O)c1ccccc1S(=O)(=O)NCC(O)COC1CCCCC1 (stereo unspecified)	0	-18	-7	43*	-4	-13	2
Cc1ccc([C@H]2C[C@H](n3cc(-c4ccc(F)cc4)nn3)[C@@H](O)CN2CC2CCCCC2)cc1	nt	nt	nt	-2	16	nt	nt
COc1ccc(OCC(=O)N/N=C/C2CC=CCC2)cc1 (stereo unspecified)	7	-9	-5	0	11	2	nt
COc1ccc(CC(=O)OCC(=O)Nc2ccc3[nH]c(=O)[nH]c3c2)cc1OC	nt	nt	nt	7	-9	nt	nt
O=c1[nH]cnc2c1ncn2-c1ccc(Cl)cc1	nt	nt	nt	2	-9	nt	nt
O=C(CSc1n[nH]c(=O)n1Cc1ccco1)Nc1ccccc1Cl	0	14	9	11	-11	3	nt
O=S(=O)(N[C@H](CO)c1ccccc1)c1ccc(Br)cc1F	nt	nt	2	1	-11	nt	nt
CN(C)S(=O)(=O)Oc1ccsc1C(=O)Nc1cccc(Cl)c1	22	-8	-6	27	1	-14	nt
C(=N\NC1=Nc2cccc3cccc1c23)/c1cccnc1	74*	5	2	51*	25	-6	27
CN1CCN(C2=C(Cl)C(=O)N(C3CCCCC3)C2=O)CC1	3	7	5	41*	-2	5	5
Cc1cc2c(N)cccc2nn1	2	91*	47	114*	0	95*	45*
OCCNCc1cc(Br)ccc1OCc1ccc(Cl)cc1Cl	nt	nt	nt	42*	-3	nt	11
Cc1cc(-c2ccc(Br)cc2)n[nH]1	16	-8	10	8	-10	-10	nt
CCN(CC)S(=O)(=O)c1ccc2c(c1)nc(SCC(=O)NC1CC1)n2-c1ccccc1OC	0	-9	2	43*	0	4	26
O=C(CN(C1CCCCC1)S(=O)(=O)c1ccc(F)cc1)NCC1CCCO1 (stereo unspecified)	nt	nt	nt	46*	23	nt	23
C[N+]1(C)CCC(=C2c3ccccc3CC(=O)c3sccc32)CC1	-1	36	14	75*	-3	3	56*
CCCn1c2ccc(F)cc2c2nnc(NN)nc21	6	9	-3	70*	0	0	17
CCOc1cc(C(=O)N(C)CC(=O)Nc2cccc(F)c2)ccc1OCC(=O)N1CCOCC1	1	1	3	14	-7	7	nt
CCOC(=O)Cc1csc(N/N=C/c2ccccc2)n1	-11	45	42	-45	-13	23	nt
CCOc1cc(C(c2c(C)[nH][nH]c2=O)c2c(C)[nH][nH]c2=O)ccc1OS(=O)(=O)c1ccccc1	-1	11	-7	44*	8	-7	47*
CCOC(=O)C1(Cc2cccc(OC)c2)CCN(Cc2cccc(OC)c2O)CC1	11	0	-10	5	21	-9	nt
COc1ccc(O)c(/C=N/n2c(-c3ccco3)csc2=Nc2cccnc2)c1	12	12	-3	-42	8	-9	nt
SMILES	AHR act	SENP6 block	SENP7 inh	SENP8 block-1	EBI2 antag	SENP8 block-2	SENP8 inh conf
CC(C)OC(=O)CSc1nnc(-c2ccccn2)n1-c1ccccc1	1	-17	-5	45*	9	-4	12
COc1cc([N+](=O)[O-])cc2sc(NC(C)=O)nc12	8	-20	-2	59*	9	-10	12
COc1c(O)cc2c(c1O)[C@@H]1O[C@H](CO)[C@@H](O)[C@H](O)C1OC2=O (stereo partly specified)	-1	-9	-5	43*	-4	-2	13
Nc1nnnn1/N=C/c1ccccc1	nt	15	2	11	-10	-1	nt
Cc1cc(C)c(Cn2cnc(-c3ccc([N+](=O)[O-])cc3)c2)c(C)c1	-5	-4	-3	12	42	-3	nt
Cc1[nH]c2ccccc2c1/C=N/Nc1ccc([N+](=O)[O-])cc1S(=O)(=O)Nc1ccc(Cl)cc1	0	-14	-7	22	37	-7	nt
COC(=O)c1c(C)[nH]c(O)c1C=Nc1ccc(Oc2ccccc2)cc1	-3	-9	-3	2	3	-22	nt
COc1ccc(S(=O)(=O)N2CCSC2c2ccc(OC)c(OC)c2)cc1 (stereo unspecified)	2	-7	-3	50*	5	-6	16
COC(=O)c1ccc(NC(=O)C2CCCN2S(=O)(=O)c2ccc(OC)cc2)cc1 (stereo unspecified)	-3	-4	1	41*	-7	4	16
COc1ccc(/C=N/NS(=O)(=O)c2ccccc2)cc1OC(=O)c1ccc(C)cc1	10	-3	-3	41*	-6	-4	28
O=[N+]([O-])c1cccc(C=NNc2ccc3ccccc3n2)c1O	nt	nt	nt	36	-8	nt	nt
CCOC(=O)c1ccc(N2C(=O)Cc3ccccc3C2=O)cc1	0	28	4	63*	-3	4	27*
CC(C)(C)OC(=O)N1Cc2ccccc2C[C@H]1C(=O)O	7	15	6	40*	-2	3	68*
CCc1nc2c(OCC=C(C)C)cccn2c1N(C)C(=O)c1ccc(OC)cc1	nt	nt	nt	43*	5	nt	-2
COc1ccc(CNC(=O)C(C)OC(=O)c2cccs2)cc1 (stereo unspecified)	-1	-22	2	16	10	4	nt
CCC(CO)Oc1cc(NC(=O)c2cccc(Cl)c2)c2ncn(C(C)C)c2c1 (stereo unspecified)	6	0	6	10	28	3	nt
Cc1ccc(C)c(-n2nnc3ccccc3c2=O)c1	nt	nt	nt	-10	0	nt	nt
Cc1cc(Nc2ccc(C(=O)O)cc2)n2nc(C)nc2n1	2	13	9	6	-5	-1	nt
COc1cc(C(=O)NC(C(=O)Nc2cccc(C(C)=O)c2)C(C)C)cc(OC)c1OC (stereo unspecified)	7	-13	3	13	-14	-2	nt
CC(=O)N1CCCC(C)(C(=O)N(C)Cc2cccc3ccccc23)C1 (stereo unspecified)	nt	nt	nt	18	1	nt	nt
COC(=O)c1ccc(NC(=O)CN(c2ccc(OC)cc2)S(C)(=O)=O)cc1	7	2	8	41*	7	2	17

From PubChem
